Measurements taken from the supplement of paper PMC6555819.

How the values were obtained:
Assay in all cases: PBM binding z-score (relative to random genomic background probes); higher = stronger binding; sequences stand for … in GC…GCGATTGACAGCGTAGAATGAAGG
[1] = system: FXR:RXRa (NR concentration 270 nM, RXRa partner concentration 90 nM)
In short: (§1)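 Regression normalization was applied to scanned fluorescence from custom Agilent 4×180K protein-binding microarrays. Before scanning, arrays were incubated 1 h with ligand-free nuclear receptor dimers, and binding was detected with antibodies against each partner (one per run). Binding z-scores use the random background probes as reference.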

[2] = system: LXRa:RXRa (NR concentration 270 nM, RXRa partner concentration 90 nM)
In short: as §1

[3] = system: LXRa homodimer (NR concentration 270 nM)
In short: as §1

[4] = system: LXRb:RXRa (NR concentration 270 nM, RXRa partner concentration 90 nM)
In short: as §1

[5] = system: LXRb homodimer (NR concentration 270 nM)
In short: as §1

[6] = system: PPARa:RXRa (NR concentration 270 nM, RXRa partner concentration 90 nM)
In short: as §1

[7] = system: PPARg:RXRa (NR concentration 180 nM, RXRa partner concentration 90 nM)
In short: as §1

[8] = system: PPARg:RXRa 270nM:90nM, anti-RXR (NR concentration 270 nM, RXRa partner concentration 90 nM)
In short: as §1

[9] = system: PPARg:RXRa 30nM:10nM, anti-RXR (NR concentration 30 nM, RXRa partner concentration 10 nM)
In short: as §1

[10] = system: PPARg:RXRa 90nM:30nM, anti-RXR (NR concentration 90 nM, RXRa partner concentration 30 nM)
In short: as §1

[11] = system: PPARg:RXRa DBDmut IVT, anti-RXR (DBD mutation: RXRa K156A/R161A, NR concentration 270 nM, RXRa partner concentration 90 nM)
In short: as §1

[12] = system: PPARg:RXRa IVT, anti-PPARg (NR concentration 270 nM, RXRa partner concentration 90 nM)
In short: as §1

[13] = system: PPARg DBDmut:RXRa IVT, anti-PPARg (DBD mutation: PPARg1 K132A/R137A, NR concentration 270 nM, RXRa partner concentration 90 nM)
In short: as §1

[14] = system: PPARg DBDmut IVT, anti-PPARg (DBD mutation: PPARg1 K132A/R137A, NR concentration 270 nM)
In short: as §1

[15] = system: PPARg homodimer (NR concentration 180 nM)
In short: as §1

[16] = system: PXR:RXRa (NR concentration 270 nM, RXRa partner concentration 90 nM)
In short: as §1

[17] = system: PXR homodimer (NR concentration 270 nM)
In short: as §1

[18] = system: RARa:RXR (NR concentration 270 nM, RXRa partner concentration 90 nM)
In short: as §1

[19] = system: RARa homodimer (NR concentration 270 nM)
In short: as §1

[20] = system: RARb:RXRa (NR concentration 270 nM, RXRa partner concentration 90 nM)
In short: as §1

| Sequence | PBM binding z-score [1] | PBM binding z-score [2] | PBM binding z-score [3] | PBM binding z-score [4] | PBM binding z-score [5] | PBM binding z-score [6] | PBM binding z-score [7] | PBM binding z-score [8] | PBM binding z-score [9] | PBM binding z-score [10] | PBM binding z-score [11] | PBM binding z-score [12] | PBM binding z-score [13] | PBM binding z-score [14] | PBM binding z-score [15] | PBM binding z-score [16] | PBM binding z-score [17] | PBM binding z-score [18] | PBM binding z-score [19] | PBM binding z-score [20] |
| --- | --- | --- | --- | --- | --- | --- | --- | --- | --- | --- | --- | --- | --- | --- | --- | --- | --- | --- | --- | --- |
| TTGCCTAGGTCATTCAGGGGCCAGTATAGAAAGC | 5.14 | 3.97 | 0.809 | 2.93 | 0.902 | 3.51 | 2.07 | 2.24 | 0.187 | 1.52 | 1.9 | 2.33 | 0.195 | -0.447 | 2.69 | 2.63 | 0.107 | 4.21 | -0.129 | 3.93 |
| ACAGACAGGTGAGAGAAGGTAACTCAGCTGGACG | 0.34 | -0.0792 | -0.413 | -0.366 | -0.81 | 0.165 | 0.832 | -0.247 | 0.0838 | 0.154 | 0.676 | 0.706 | 0.0985 | -0.367 | -0.0826 | -0.372 | -0.505 | 0.102 | -0.00725 | 0.565 |
| TCATATTGGTAATACAGGTGAAAGTCGGCATCTA | 1.28 | 1.16 | 0.763 | 1.2 | 0.359 | 1.79 | 1.09 | 2.7 | 3.88 | 3.11 | 2.7 | 1.89 | 0.751 | 1.85 | 1.69 | 0.947 | 0.763 | 1.09 | 1.43 | 0.496 |
| TCTTGTAGATCAGCAGGTTAAGCAAGCTGGCCAA | 0.0214 | 0.292 | -0.676 | 0.24 | -0.51 | 0.793 | -0.47 | 1.26 | 2.15 | 1.62 | 1.37 | 0.191 | -0.396 | 0.0188 | -0.763 | 0.022 | -0.446 | 0.058 | -1.03 | 0.0308 |
| TTACCAAGGTGAAGGTCGTTAATCCCTCTGTAGA | 1.32 | 1.12 | -0.236 | 1.22 | -0.624 | 2.49 | 2.65 | 3.89 | 1.82 | 3.43 | 1.67 | 3.05 | -0.743 | -0.257 | 0.621 | 1.28 | 0.0227 | 1.65 | -0.0474 | 1.98 |
| CCTGCTAAGTCATGGTCAGCTAATCTACAGTATG | -0.197 | -0.105 | -0.185 | -0.137 | -0.307 | -0.22 | -0.135 | -0.368 | -0.358 | -0.204 | 0.985 | -0.177 | -0.766 | -0.271 | 0.146 | -0.158 | -0.39 | -0.0535 | -0.167 | 0.586 |
| TCTTGTAGATCAATAGAGGTTATGAAAGTGCGCT | 0.99 | 3.56 | 0.696 | 1.68 | 0.325 | 1.9 | 0.356 | 2.08 | 2.99 | 2.41 | 1.9 | 1.34 | 0.208 | 0.487 | 0.327 | 2.9 | 0.0755 | 2.04 | 0.403 | 1.02 |
| CCAGACAGGTGAGAAGGTAACTCATCCTCGATTA | 0.223 | 0.195 | 0.213 | 0.16 | -0.283 | 0.773 | 0.558 | 0.703 | 0.0272 | 0.508 | 1.17 | 0.6 | -0.78 | 0.324 | 0.757 | 0.375 | 0.22 | 0.525 | 0.718 | 0.607 |
| GCATATAGGTAATCCAAGGTGAAAGTCCGATTGT | 2.37 | 2.66 | 0.0628 | 0.738 | -0.267 | 1.76 | 1.15 | 1.24 | 0.358 | 0.949 | 4.62 | 3.17 | 0.831 | 0.665 | 1.03 | 0.638 | 0.241 | 1.53 | 0.647 | 0.51 |
| TAGCCTAGGTCCTGGGCCAGTATACCACGCGAAC | -0.638 | -1.08 | -0.796 | -0.85 | -1.45 | -0.439 | -0.0172 | -0.469 | -1.04 | -0.662 | -1.56 | -0.0166 | -0.0149 | -1.32 | -1.29 | -0.91 | -0.893 | -0.567 | -1.37 | -0.156 |
| GTACCAAGGTGAATAGATCGTTGATGAGTAGGCG | 0.377 | 0.133 | -0.179 | -0.113 | -0.522 | 0.852 | 0.853 | 0.705 | 0.296 | 0.417 | 1.62 | 1.74 | 0.415 | 0.448 | 0.785 | -0.0465 | -0.049 | 0.221 | 0.712 | 1.13 |
| TCGAGTATGTTAGGGGCATTCAGAATGGCGTCGA | 0.201 | 0.198 | -0.264 | 0.596 | -0.345 | 0.669 | 0.0373 | 0.882 | 0.884 | 1.02 | 0.969 | -0.000912 | -0.506 | -1.16 | -0.24 | 0.712 | 0.579 | 0.48 | 0.135 | 0.606 |
| CCTTACGGGTCACTGAAAGGTTATAGCATTTGGA | 5.83 | 4.87 | 0.976 | 4.17 | 0.221 | 5.59 | 5.13 | 5.03 | 2.12 | 3.38 | 2.95 | 4.1 | 1 | 1.09 | 3.7 | 5.03 | 0.223 | 6.33 | 0.617 | 4.51 |
| CCGACTGGGGCACGGTTACCATAACGCACAGCCA | -0.15 | -0.079 | -0.346 | -0.211 | -0.878 | 0.346 | 1.8 | 0.982 | -0.228 | 0.391 | 3.83 | 4.42 | -0.407 | -0.566 | 0.044 | -0.353 | -0.44 | -0.139 | -0.261 | 1.06 |
